CYP2C19 activ – cytochrome P450 2C19 (human) activation. P33261. recombinant CYP2C19, luciferin-H EGE luminescence; stronger effect = higher value; 0 = fully inhibited enzyme, 1 = untreated enzyme. activation factor at 5 µM. 96,000 tested, under 10 active. AID 1025;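 active = activation factor of at least 2 at 5 µM in the primary screen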
Target sequence (P33261 whole entry, looked up): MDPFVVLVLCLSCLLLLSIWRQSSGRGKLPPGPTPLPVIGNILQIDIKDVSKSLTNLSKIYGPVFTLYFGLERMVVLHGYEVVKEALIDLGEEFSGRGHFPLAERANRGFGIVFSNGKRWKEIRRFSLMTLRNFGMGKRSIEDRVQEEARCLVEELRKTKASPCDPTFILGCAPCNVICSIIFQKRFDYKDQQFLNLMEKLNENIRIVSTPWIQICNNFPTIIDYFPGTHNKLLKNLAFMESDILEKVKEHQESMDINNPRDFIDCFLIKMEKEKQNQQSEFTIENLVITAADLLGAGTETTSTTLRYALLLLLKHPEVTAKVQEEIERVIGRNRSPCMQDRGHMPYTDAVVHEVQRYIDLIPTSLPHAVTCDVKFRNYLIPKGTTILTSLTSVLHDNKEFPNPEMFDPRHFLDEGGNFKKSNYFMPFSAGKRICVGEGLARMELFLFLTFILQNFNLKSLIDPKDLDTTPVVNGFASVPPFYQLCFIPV
PostGolgi yeast – growth inhibition of a yeast mutant, post-Golgi transport screen | 0.9% of 98,000 active | post-Golgi transport phenotypic cell assay | inhibition, % at 10 µM;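 note: yeast cells grown in 1536-well plates; yeast grown about 18 h at 30C before absorbance read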
CYP2C9 act – activators of human CYP2C9 | activation factor at 5 µM | recombinant CYP2C9, luciferin-H conversion, luminescence; stronger effect = higher value; factor 1 = untreated enzyme, 0 = blocked | 1.4% of 96,000 active | AID 1024 | P11712;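 active = activation factor of 2 or more for CYP2C9 at a 5 µM dose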
CYP2C19 inh – human CYP2C19 inhibition | P33261 | CYP2C19 Supersomes, luciferin-H EGE luminescence, 30 min | inhibition, % at 5 µM | 21% of 96,000 active | AID 778;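 active = CYP2C19 inhibition above a set limit at 5 µM in the primary screen, cut at about 50% in these data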
PostGolgi ctrl – yeast control strain growth, post-Golgi counter-screen. inhibition, % at 10 µM. 5% of 98,000 active. efflux-deficient yeast background strain, growth absorbance A615, 16 h
CYP2C9 inhib – inhibitors of human CYP2C9; CYP2C9 Supersomes, luciferin-H conversion, luminescence; inhibition, % at 5 µM; 20% of 96,000 active; AID 777;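 active = blocking of liver enzyme CYP2C9 beyond about 50% at 5 µM, limit read from the data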
Hits are given with their value; n = inactive; x = not tested or not shown. Hits are enriched below; roughly 32% of the tested compounds scored in any of these assays. Cut-off read from the data, not from the text of the source, unless noted: active = inhibition above about 30%; inactive = the rest.

SMILES	CYP2C19 activ	PostGolgi yeast	CYP2C9 act	CYP2C19 inh	PostGolgi ctrl	CYP2C9 inhib
c1ccc(COc2cccc(CNn3cnnc3)c2)cc1	n	n	n	50.3	n	n
COc1ccc(Cc2nnc(-c3ccc(F)cc3)o2)cc1OC	n	n	n	n	n	n
CN1CCN(c2ccc(Cl)cc2NC(=O)c2cccc(S(=O)(=O)N(C)C)c2)CC1	n	n	n	n	n	n
Cc1ccc(SC(C)c2nc(-c3cccnc3)no2)cc1 (stereo not given)	n	n	n	67	n	82
CN(C)CCNCc1ccccc1OC1CCCC1	n	n	n	n	n	n
Cc1ccc(-n2cc(-c3ccccc3)[nH]c2=O)cc1F	n	n	n	n	n	n
O=C(O)c1ccc2c(c1)-c1nc3ccccc3n1C2=O	n	n	n	n	n	n
CC1=C(C#N)C(c2cn(-c3ccccc3)nc2-c2cccs2)C(C#N)=C(C)N1	n	n	n	74	n	75
O=C(CN1C(=O)c2ccccc2S1(=O)=O)c1ccccc1	n	x	n	n	x	n
Cc1ccc(S(=O)(=O)N2CCCC2C(=O)Nc2cc(C)on2)cc1 (stereo not given)	n	n	n	n	n	n
COc1ccc(C(=O)c2ccc(OC)c(OC)c2)cc1OC	n	n	n	n	n	n
C[C@H](NS(=O)(=O)c1ccccc1F)C(=O)OCC(=O)N1CCc2ccccc21	n	n	n	n	n	n
Cc1ccc(S(=O)(=O)c2nc(NCc3ccc4c(c3)OCO4)sc2Cl)cc1	n	n	n	n	48	n
Cc1nc2c(cnn2-c2ccc(Cl)cc2)c(=O)n1-c1ccc(N2CCC(C)CC2)cc1	n	n	n	n	n	n
Cc1ccc(Cn2cccc2C2=NC(C)CO2)cc1 (stereo not given)	n	n	n	n	n	n
CCc1nccn1S(=O)(=O)c1ccc(C)c(C)c1	n	n	n	n	n	n
CC(C)OC(=O)CC12CN(C)CC(CC(=O)OC(C)C)(CN(C)C1)C2=O	n	n	n	n	n	n
CCOc1ccccc1N1CCN(Cc2ccc(Br)s2)CC1	n	n	n	n	n	52.2
CCOC(=O)Cc1csc(NC(=O)CSc2nnc(-n3nc(C)cc3C)c3ccccc23)n1	n	n	n	79.2	n	92.0
CCC(C)C(NC(=O)[C@@H](NC(=O)c1ccccc1F)C(C)C)C(=O)OC (stereo not given in full)	n	n	n	n	n	n
CCNC(=O)CSc1nc2ccccc2c(=O)n1CCCOC(C)C	n	n	n	76	n	62
CCOC(=O)c1nnc(-c2ccccc2)nc1Oc1ccccc1Cl	n	n	n	n	31	n
CS(=O)(=O)N(Cc1ccccc1)c1ccc(C(=O)N2CCOCC2)cc1	n	n	n	n	n	n
Cc1nn(Cc2ccccc2Cl)c(C)c1NC(=O)c1cc(-c2ccc(F)cc2)on1	n	n	n	n	n	n
Cc1cc(=O)n2[nH]c(-c3ccc(F)cc3)nc2n1	n	n	n	n	n	n
SMILES	CYP2C19 activ	PostGolgi yeast	CYP2C9 act	CYP2C19 inh	PostGolgi ctrl	CYP2C9 inhib
C=CCc1ccc(OCCOc2cccc3ccc(C)nc23)c(OC)c1	n	n	2.1	n	n	n
O=C1OCCC1Sc1nnnn1-c1ccccc1 (stereo not given)	n	n	n	88	n	n
CCC(C)n1cnc2c(=O)oc3ccccc3c21 (stereo not given)	n	n	n	n	n	n
CCN1CCN(C(C(=O)NC2CCCC2)c2ccc(Cl)cc2)CC1 (stereo not given)	n	n	n	n	n	n
CC(C)(C)NS(=O)(=O)c1ccc(CCC(=O)NCc2cccnc2)cc1	n	n	n	n	n	87.2
O=C(CS(=O)(=O)c1c[nH]c2ccccc12)Nc1ccc2c(c1)OCCO2	n	n	n	68.4	n	n
O=C(Cc1ccccc1)Nc1c2c(nn1-c1cccc(Cl)c1)CS(=O)(=O)C2	n	n	n	55.1	n	n
c1csc(C2Nc3cccc4cccc(c34)N2)c1	n	n	n	n	31.7	n
CCCn1c(Nc2nc3ccccc3n2C)nc2ccccc21	n	n	n	n	n	n
CC1=C(C(=O)N(C)Cc2ccccc2)C2(CCC(C)CC2)OC1=O (stereo not given)	x	n	x	x	n	x
CCOC(=O)C1=NNC(C(=O)c2ccc(OC)cc2)C1c1ccccc1 (stereo not given)	n	n	n	n	n	52.2
COc1ccc(-n2c(=O)c3c4c(sc3n(CC(=O)NCc3ccco3)c2=O)CCC4)c(OC)c1	x	n	x	x	n	x
Cc1ccccc1CN1C(=O)Nc2ccccc2C(=O)N1C(C)(C)C	n	n	n	n	n	n
C=CCn1c(=O)c2c(C)c(C)sc2n2c(Nc3ccc(OC)cc3)nnc12	n	n	n	n	n	91.0
Cc1ccc2cc(CN(Cc3ccc4c(c3)OCO4)Cc3nnnn3Cc3ccco3)c(=O)[nH]c2c1	n	n	n	80.1	30.3	84.5
COc1ccc(-c2nn3c(-c4ccccc4)nnc3s2)cc1	n	n	n	74	n	70
COc1ccc(-c2onc(C)c2-c2ccccc2)c(O)c1	n	n	n	96.0	n	n
CCc1cc2ccc(C)cc2nc1SCC(=O)N1CCN(C(=O)c2ccco2)CC1	n	n	n	65	n	94
O=S(=O)(Nc1ccc(F)cc1)c1ccc(NC(=S)Nc2ccccc2)cc1	n	n	n	57	n	86
CCn1c(CSc2nnc(-c3ccc4c(c3)OCO4)o2)nc2cc(S(=O)(=O)N(C)C)ccc21	n	n	n	83	n	81
COC(=O)c1cccc(S(=O)(=O)N2CCCCC2)c1	n	n	n	58	n	n
O=C(Cn1ccc2ccccc2c1=O)NCCC(=O)N1CCN(c2cccc(C(F)(F)F)c2)CC1	n	n	n	n	n	n
Cc1nnsc1NC(=O)OCc1ccc(Cl)cc1Cl	n	n	n	71.3	n	n
Cc1cc(NC(=O)CCC(=O)N(c2ccccc2)C2(C(=O)NC3CCCCC3)CCCC2)no1	n	n	n	n	n	n
COC(=O)c1ccc(C2C(C(C)=O)=C(C)Nc3ncnn32)cc1 (stereo not given)	n	n	n	96	n	n
SMILES	CYP2C19 activ	PostGolgi yeast	CYP2C9 act	CYP2C19 inh	PostGolgi ctrl	CYP2C9 inhib
O=C(Nc1cc(C(F)(F)F)ccc1N1CCOCC1)c1ccccc1	n	n	n	64	n	n
Cc1nnc(NC(=O)c2sc3ccccc3c2Cl)s1	n	n	n	n	54	55
O=C(NCCc1ccccc1)C1CCN(S(=O)(=O)c2ccc(-n3cnnn3)cc2)CC1	n	n	n	n	n	n
COC(=O)C(O)(NC(=O)OCc1ccccc1)C(F)(F)F (stereo not given)	n	n	n	n	n	n
Cc1cc(C(=O)OCC(=O)Nc2cc(C(F)(F)F)ccc2N2CCOCC2)c(C)o1	n	n	n	n	n	63
Cc1ccc(-c2nc(NCCN3CCOCC3)c3ccccc3n2)cc1	n	n	n	58.7	n	72.5
CC(=O)N1CCN(C(=S)c2ccc(N(C)C)cc2)CC1	n	n	n	n	n	n
CCOc1cc(-c2nc(-c3ccccc3OC)no2)cc(OCC)c1OCC	n	n	n	n	n	n

High-throughput results deposited in PubChem by several laboratories.
